Screens from PubChem BioAssay.
IL2 activator: activators of IL-2 | IL-2 activation reporter assay, cell-based qHTS; stimulated with anti-CD3/CD4/CD28 beads; in transgenic mouse T cells | activation, % (series mostly up to about 46 µM) | 0.065% of 360,000 active; in the data active = activation above about 50%; inconclusive = mostly about 30% to 49%; note: 0% is about no effect
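First, unstimulated transgenic mouse T cells were exposed to compound for 60 min. Next, anti-CD3/anti-CD4-coated beads with anti-CD28 were added. Finally, after 18 h at 37 degrees C, EGFP and DsRed were imaged.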
Nrf2 activator: Nrf2 pathway activation | AREc32 ARE-luciferase reporter (MCF7-derived line), luminescence, 24 h | Potency, µM (series often up to 46.1 µM), without a hit: at the top dose activation, most hits filed as activators | 0.31% of 410,000 active; note: potency is the fitted concentration of half-maximal effect; % of control where 0% means no effect; nearly all actives have a fitted effect of over 65% in size
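ARE-driven firefly luciferase activity in AREc32 cells measured after a 24 hr compound exposure at 37 deg C, using Steady-Glo reagent and a 30 min room-temperature hold.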
Integrin act MD: integrin-mediated muscular dystrophy alleviation activation. alpha7betagal myoblasts, beta-gal FDG fluorescence, 48 h. Potency, µM (titrated, usually from 38.3 µM), without a hit: at the highest dose activation, most hits filed as activators. 0.064% of 350,000 active. AID 624291;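 note: potency is the fitted concentration of half-maximal effect; 100% = response of the positive control SU9516; nearly all actives have a fitted effect of over 60% in size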
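Alpha7betagal+/- myoblasts (passage 13) were plated 16-24 hr, then exposed to compounds (1:260 dilution of DMSO stock) for 48 hours at 37C. After MPER lysis, β-galactosidase reporter activity was read as FDG fluorescence (ex 480/em 540) after 30 minutes.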
ALOX12 inh: inhibitors of human 12S-lipoxygenase ALOX12; Potency, µM (titrated, usually from 108 µM), for inactives: at the top dose activity change, negative = inhibition, hits mostly inhibitors; purified 12hLO, xylenol orange hydroperoxide absorbance; AID 1671190; 1.1% of 580,000 active; P18054; note: potency is the fitted concentration of half-maximal effect; % is set by controls: 0 for no effect and ±100 for the full control effect
Target sequence (P18054 whole entry, looked up): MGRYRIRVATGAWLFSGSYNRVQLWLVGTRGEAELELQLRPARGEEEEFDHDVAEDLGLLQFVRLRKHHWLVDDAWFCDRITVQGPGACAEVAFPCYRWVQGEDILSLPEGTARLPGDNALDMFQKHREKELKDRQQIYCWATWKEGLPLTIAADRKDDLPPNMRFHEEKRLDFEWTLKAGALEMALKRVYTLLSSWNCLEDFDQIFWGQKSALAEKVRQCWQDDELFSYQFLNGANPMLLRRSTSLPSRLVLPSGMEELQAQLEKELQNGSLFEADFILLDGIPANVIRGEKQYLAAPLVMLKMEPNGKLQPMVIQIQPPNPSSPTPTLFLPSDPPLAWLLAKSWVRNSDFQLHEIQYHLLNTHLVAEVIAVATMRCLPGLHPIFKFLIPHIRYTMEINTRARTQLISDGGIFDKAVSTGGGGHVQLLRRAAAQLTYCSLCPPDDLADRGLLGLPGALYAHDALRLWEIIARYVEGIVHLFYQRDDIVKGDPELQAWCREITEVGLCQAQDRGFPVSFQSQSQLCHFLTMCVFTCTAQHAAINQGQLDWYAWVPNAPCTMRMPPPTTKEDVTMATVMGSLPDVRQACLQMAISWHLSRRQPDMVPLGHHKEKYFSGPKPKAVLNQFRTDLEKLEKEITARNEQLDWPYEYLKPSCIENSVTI
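Hydroperoxide product was detected by ferrous iron/xylenol orange as the 573 to 405 nm absorbance ratio. Arachidonic acid at 40 uM (final) was turned over for 30 min at room temperature by 150 nM human 12hLO, pH 7.0 Hepes buffer, after 15 min compound preincubation.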
uPA surface inh: blocks generation of uPA at the cell surface. Potency, µM (titrated, usually from 38.3 µM), for the others: top-dose activity change, negative = inhibition, actives largely listed as inhibitors. cell surface uPA generation assay, qHTS. 0.31% of 330,000 active; active = well fitted inhibition curve with a large enough effect; inconclusive = small, poorly fitted or top-dose-only effect; inactive = no such curve, though single readings can be large or run the other way; tested in mouse RAW 264.7 cells; note: potency is the fitted concentration of half-maximal effect; % is set by controls: 0 for no effect and ±100 for the full control effect; nearly all actives have a fitted effect of over 55% in size
Active calls of the source: *; i = inactive; ? = inconclusive; nt = no result shown; ! = not active in a repeat; [ ] = dose if it differs, or a comment. In the library only some 1.5% were active in any assay of this set; here they are far more common. Unless noted, calls come from the whole dose curve; as a rule, active = well fitted curve in the direction sought with a large enough effect; inconclusive = small, poorly fitted or top-dose-only effect, or another doubt; inactive = no such curve, though single readings can be large; an effect the other way counts as inactive or inconclusive.

SMILES | IL2 activator | Nrf2 activator | Integrin act MD | ALOX12 inh | uPA surface inh
COc1c(CNC2CCCN(Cc3ccccc3)C2)c(C)nn1C (configuration not stated) | nt | nt | nt | 26% | nt
CN(C)c1cc(Cl)c2nonc2c1N | 0 | 16% | -21% | 40µM* | 5%
O=c1c(/C=C(\O)c2ccccc2)nc2ccccc2n1-c1ccccc1 | 89* | 0% | 4% | 60% | 6%
CN(C)NC(=O)c1ccc([N+](=O)[O-])s1 | 1 | 0% | -7% | -11% | ?
CC1=NN(c2ccccc2)C(=O)/C1=C/c1ccc(Cl)cc1 | -1 | 1% | -4% | 6.3µM* | 6%
Cc1ccc(NC(=O)c2csc3c2CCCCC3)c(C)c1 | nt | nt | nt | -29% | nt
CCOc1ccc(N(CC(=O)Nc2ccccc2OC)S(C)(=O)=O)cc1 | 0 | -1% | -28% | 9% | ?
CC(C)n1c(-c2ccc(C(C)(C)C)cc2)n[nH]c1=S | -2 | 0% | -41% | 16µM* | nt
Fc1ccc(Cc2nc3nccc(-c4ccccc4)n3n2)cc1 | nt | nt | nt | 53% | nt
CS(=O)(=O)Nc1cccc(-c2cc(NCc3ccccc3)ncn2)c1 | nt | nt | nt | 11µM* | nt
COc1ccc(C(=O)N/C(=C/c2cccnc2)C(=O)N2CCN(C)CC2)cc1OC | -1 | 0% | 4.5µM* | 60% | -1%
CNS(=O)(=O)/C=C/c1ccccc1 | -2 | -1% | ? | -18% | nt
O=C(NC(=S)Nc1ccc(-c2ccccc2)cc1)c1ccccc1 | -1 | 10% | -40% | ? | 5%
Cc1cc(C(=O)OC(C)C(=O)NC2CCCCC2C)c2ccccc2n1 (configuration not stated) | 4 | -3% | -10% | 1% | nt
O=C(CCc1ncc(-c2ccccc2)o1)Nc1ccncc1 | nt | nt | nt | 9% | nt
N#Cc1cc2n(n1)CCCN(C(=O)CC(c1ccccc1)c1ccco1)C2 (configuration not stated) | nt | nt | nt | 34% | nt
Cc1ccc(/C=C2\SC(N3CCN(C(c4ccccc4)c4ccccc4)CC3)=NC2=O)o1 | -4 | 4% | -29% | 3.5µM* | -7%
O=C1C(=Cc2ccco2)CCC1=Cc1ccco1 | 0 | 18% | -37% | 35µM* | -4%
O=C(c1ccc(COc2ccccc2Cl)o1)N1CCN(Cc2ccc3c(c2)OCO3)CC1 | 0 | 4% | -37% | 45µM*! | 17%
O=C(O)c1csc(N/N=C/c2ccc(Br)cc2)n1 | 1 | 1% | 33% | 35µM* | 2%
Cc1sc2nc(SCc3cccc(Cl)c3)n(CCCN3CCOCC3)c(=O)c2c1C | nt | nt | nt | -7% | nt
Cc1cc(F)ccc1OC1CN(CCC(C)C)C1 | nt | nt | nt | 121%[176 µM] | nt
Cc1ccc(N2NC3(CCN(C(N)=O)CC3)NC2=O)cc1 | 0 | 0% | -22% | ? | 1%
O=C(CSc1nc2ccccc2c(=O)[nH]1)c1cccs1 | -1 | 5% | 25% | 6.3µM* | 4%
Oc1ccc(Cl)cc1N=Nc1ccccc1 | 0 | ? | 2% | -5% | 14%
SMILES | IL2 activator | Nrf2 activator | Integrin act MD | ALOX12 inh | uPA surface inh
CCNC(=O)C1CCCN(C(=O)Cc2cccs2)CC1 (configuration not stated) | 0 | 0% | nt | 50µM* | nt
CN(C)c1cccc(C(=O)N2CCC3(CC2)NC(=O)N(c2cccc(F)c2)N3)c1 | nt | nt | nt | 2.2µM* | nt
COc1ccc(Cn2c(-c3cccc(Cl)c3)nc(C)c(CCO)c2=O)cc1F | nt | nt | nt | 32% | nt
O=C(O)c1cc(-c2ccc(/C=C3/SC(=S)N(Cc4ccccc4)C3=O)o2)ccc1Cl | -5 | -1% | -23% | 13µM* | -1%
Cc1nnc(NC(=O)CSc2nnc(CNC(=O)c3ccccc3F)n2C(C)C)s1 | -4 | 0% | 8% | 8% | 13%
O=C(C=Cc1ccc(O)cc1)c1ccc(O)cc1O | nt | nt | nt | 7.9µM* | nt
CC(=O)/C=N/Nc1ccccc1 | -1 | 0% | 20% | -4% | nt
O=[N+]([O-])c1ccccc1/C=N/Nc1nccnc1Cl | 1 | 6.3µM* | 3%[7.66 µM] | 0% | nt
N#Cc1cc(Cl)ccc1OCc1ccccc1 | nt | nt | nt | -17% | nt
CCc1ccccc1N1CSC2=C(C#N)C(c3ccccc3F)CC(=O)N2C1 (configuration not stated) | 1 | 1% | -3% | 3.2µM* | ?
Cc1noc(C)c1-c1nccc(-n2ccnc2)n1 | nt | nt | nt | 45µM* | nt
Cc1cc(C)nc(NC(=O)/C=C/c2ccccc2Cl)n1 | -3 | 8.9µM* | -47% | 0% | -3%
COc1c(C)oc2cc(O)ccc2c1=O | -2 | 0% | 9% | 4% | 1%
COC(=O)C1=C(C)N(c2ccccc2)C(=S)NC1c1ccccc1C(F)(F)F (configuration not stated) | 0 | 0% | 0% | ? | -14%
Cc1ccc(Cl)c2sc(NC(=O)C3CC3)nc12 | -2 | ? | 2% | 30% | 3%
O=C1CCN(C(=O)CC(c2ccccc2)c2ccc3c(c2)OCO3)CCN1 (configuration not stated) | nt | nt | nt | 71% | nt
Cc1nn(C)c2c1c(-c1ccccc1)cc(=O)n2CC(=O)NC(C)c1ccccc1 (configuration not stated) | nt | 1% | nt | 45µM* | nt
CC1CCN(S(=O)(=O)c2ccc3nc(N4CCN(c5ccccc5F)CC4)ccc3c2)CC1 | nt | 0% | nt | ? | nt
O=C(c1ccc(Cl)cc1)N1CCC(n2cc(-c3ccncc3)[nH]c2=O)CC1 | nt | nt | nt | 4%[6.33 µM] | nt
CCc1noc(-c2cn(C3CCN(C(=O)c4ccc5c(c4)OCO5)CC3)nn2)n1 | nt | nt | nt | 26% | nt
Cc1sc2ncnc(Sc3nnnn3-c3ccccc3)c2c1C | -2 | 8.9µM* | -56% | -18% | ?
CC1=Nc2cc(C(=O)NC3CCCC3)ccc2Sc2ccc(Br)cc21 | nt | 0% | nt | 0% | nt
Cc1noc(C)c1-c1nc(N2CCOCC2)c2ccccc2n1 | nt | nt | nt | 40µM* | nt
COc1ccc2c(c1)nc1n2[C@@H](CNC2CCN(C(C)=O)CC2)COC1 | nt | nt | nt | 17%[176 µM] | nt
Cc1ccc(-c2nc(SCC(=O)N3CCCC3c3ccc4c(c3)OCCO4)n[nH]2)cc1 (configuration not stated) | nt | nt | nt | -4% | nt
SMILES | IL2 activator | Nrf2 activator | Integrin act MD | ALOX12 inh | uPA surface inh
CCn1ncc2c(C(=O)Nc3cc(OC)cc(OC)c3)cc(-c3cccs3)nc21 | nt | nt | nt | -3% | nt
N#C/C(=C\c1ccc(O)cc1)c1nc2ccccc2o1 | 57* | 12% | 10% | -27% | 0%
O=C(Cc1ccc(N2CCNC2=O)cc1)N1CCCC(Nc2ccc(F)c(F)c2)C1 (configuration not stated) | -5 | 0% | -38% | 31% | -16%
CC(=O)N1N=C(c2ccc(NS(=O)(=O)c3ccccc3)cc2)CC1c1ccco1 (configuration not stated) | 1 | 4% | -14% | -1% | 0.71µM*
OCC1(Cc2ccc(Cl)cc2)CCN(CCCc2ccccc2)CC1 | -1 | 6% | -54% | 3.2µM* | -3%
COCCCNc1nc2ccccc2nc1NS(=O)(=O)c1ccc(Cl)cc1 | 1 | -1% | 3% | 0% | 10%
